The record followed here is paper PMC7862700, “An all-to-all approach to the identification of sequence-specific readers for epigenetic DNA modifications on cytosine”.

Holding throughout (test): DAPPL (digital affinity profiling via proximity ligation, sequencing); 10 mM Tris-HCl pH 7.5, 50 mM NaCl, 1 mM DTT, 4% glycerol, room temperature, 30 min; GST-TFs on glutathione beads, 16-mer random dsDNA library, 0.1% formaldehyde crosslink after washing; high values mean tight binding
Common to all, as to conditions: protein: recombinant; tags: N-terminal GST; dsDNA, one strand shown

One experiment concerns the target T1, FLI1 (Homo sapiens, UniProt Q01543 1-452).
T1 sequence: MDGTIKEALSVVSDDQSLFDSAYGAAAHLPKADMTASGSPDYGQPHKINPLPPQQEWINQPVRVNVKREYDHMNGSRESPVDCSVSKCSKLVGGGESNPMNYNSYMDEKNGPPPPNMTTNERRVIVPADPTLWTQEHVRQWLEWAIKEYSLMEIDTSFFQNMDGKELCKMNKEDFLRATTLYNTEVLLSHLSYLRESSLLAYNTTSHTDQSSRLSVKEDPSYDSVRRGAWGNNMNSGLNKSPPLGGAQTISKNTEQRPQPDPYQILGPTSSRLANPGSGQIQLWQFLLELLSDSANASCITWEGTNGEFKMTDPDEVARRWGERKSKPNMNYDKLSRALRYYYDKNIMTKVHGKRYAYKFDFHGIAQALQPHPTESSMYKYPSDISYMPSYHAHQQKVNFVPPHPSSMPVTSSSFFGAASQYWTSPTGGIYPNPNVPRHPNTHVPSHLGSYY
In short, it runs like this:
(§1)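 Human transcription factors were made in yeast as GST fusions, captured on glutathione beads and barcoded with DNA. With a tag-only sample included, the pool was incubated with 200 nmole of a random double-stranded 16-mer DNA library in Tris/NaCl/DTT/glycerol buffer at room temperature for 30 min, then crosslinked with 0.1% formaldehyde after washing, ligated by proximity, amplified and sequenced. For binding signal, each hexamer's read frequency for a factor is divided by its frequency for the tag-only sample.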

A further experiment deals with T2, ELK1 (Homo sapiens, UniProt P19419 1-428).
T2 sequence: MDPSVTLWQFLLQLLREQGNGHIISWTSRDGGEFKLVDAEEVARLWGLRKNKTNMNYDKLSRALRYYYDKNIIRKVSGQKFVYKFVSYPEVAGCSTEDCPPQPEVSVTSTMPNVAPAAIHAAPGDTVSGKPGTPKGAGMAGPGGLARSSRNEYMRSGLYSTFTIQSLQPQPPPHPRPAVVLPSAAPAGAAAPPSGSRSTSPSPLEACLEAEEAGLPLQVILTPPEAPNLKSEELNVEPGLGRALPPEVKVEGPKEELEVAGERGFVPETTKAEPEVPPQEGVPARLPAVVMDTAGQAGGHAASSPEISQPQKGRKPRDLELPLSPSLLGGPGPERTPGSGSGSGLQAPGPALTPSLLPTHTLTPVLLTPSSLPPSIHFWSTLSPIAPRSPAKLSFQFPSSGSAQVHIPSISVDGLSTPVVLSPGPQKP
The gist of the method:
as §1

A further experiment addresses T3, GABPA (Homo sapiens, UniProt Q06546 1-454).
T3 sequence: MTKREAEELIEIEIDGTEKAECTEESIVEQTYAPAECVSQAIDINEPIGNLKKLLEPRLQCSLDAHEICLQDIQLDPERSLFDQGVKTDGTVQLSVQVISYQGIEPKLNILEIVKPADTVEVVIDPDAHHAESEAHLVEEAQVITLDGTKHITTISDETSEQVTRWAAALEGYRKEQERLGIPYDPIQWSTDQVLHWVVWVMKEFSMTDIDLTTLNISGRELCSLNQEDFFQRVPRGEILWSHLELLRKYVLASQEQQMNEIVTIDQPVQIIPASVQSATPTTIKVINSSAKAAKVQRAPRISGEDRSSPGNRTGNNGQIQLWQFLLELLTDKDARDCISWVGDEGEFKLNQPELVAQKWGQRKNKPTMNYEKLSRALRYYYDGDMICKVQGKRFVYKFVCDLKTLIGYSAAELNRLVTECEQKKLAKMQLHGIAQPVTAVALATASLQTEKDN
In short, it runs like this:
as §1

A further experiment deals with ELF1 (Homo sapiens, UniProt P32519 1-619). In short, it runs like this:
as §1

Another experiment concerns the target T4, EHF (Homo sapiens, UniProt Q9NZC4 1-300).
T4 sequence: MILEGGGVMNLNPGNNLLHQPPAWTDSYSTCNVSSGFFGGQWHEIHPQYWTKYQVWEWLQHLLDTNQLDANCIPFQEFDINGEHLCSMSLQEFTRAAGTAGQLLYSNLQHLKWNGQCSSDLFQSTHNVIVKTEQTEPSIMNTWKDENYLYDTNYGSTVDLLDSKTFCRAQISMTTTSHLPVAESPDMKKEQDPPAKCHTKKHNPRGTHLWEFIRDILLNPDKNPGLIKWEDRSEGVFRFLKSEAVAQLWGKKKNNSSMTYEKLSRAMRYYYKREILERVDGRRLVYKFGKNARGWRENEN
The gist of the method:
as §1

A further experiment addresses SPIB (Homo sapiens, UniProt Q01892 1-262). In short, it runs like this:
as §1

The next experiment has as its target T5, ELK3 (Homo sapiens, UniProt P41970 1-407).
T5 sequence: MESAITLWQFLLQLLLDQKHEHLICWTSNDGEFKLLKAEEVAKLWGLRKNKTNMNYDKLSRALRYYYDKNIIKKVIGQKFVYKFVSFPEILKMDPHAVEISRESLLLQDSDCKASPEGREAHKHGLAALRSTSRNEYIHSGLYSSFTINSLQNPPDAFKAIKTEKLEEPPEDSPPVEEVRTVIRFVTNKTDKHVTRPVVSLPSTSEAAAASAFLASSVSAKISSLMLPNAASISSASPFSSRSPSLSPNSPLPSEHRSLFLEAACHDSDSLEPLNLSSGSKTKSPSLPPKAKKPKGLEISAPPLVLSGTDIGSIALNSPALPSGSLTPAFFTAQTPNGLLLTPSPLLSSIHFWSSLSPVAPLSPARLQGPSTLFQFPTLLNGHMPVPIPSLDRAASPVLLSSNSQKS
The gist of the method: as §1

The target of another experiment is T6, ELK4 (Homo sapiens, UniProt P28324-2 1-405).
T6 sequence: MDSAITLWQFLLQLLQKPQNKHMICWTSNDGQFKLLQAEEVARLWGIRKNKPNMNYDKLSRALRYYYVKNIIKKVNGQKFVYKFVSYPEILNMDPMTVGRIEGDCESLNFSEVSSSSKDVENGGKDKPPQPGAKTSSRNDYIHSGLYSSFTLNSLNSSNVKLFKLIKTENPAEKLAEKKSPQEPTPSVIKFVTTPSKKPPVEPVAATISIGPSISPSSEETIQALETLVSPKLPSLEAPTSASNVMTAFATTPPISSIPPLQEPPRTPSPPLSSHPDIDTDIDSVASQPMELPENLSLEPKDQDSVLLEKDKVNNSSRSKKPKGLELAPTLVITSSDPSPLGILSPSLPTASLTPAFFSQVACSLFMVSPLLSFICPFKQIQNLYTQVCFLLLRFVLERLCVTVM
In short, it runs like this: as §1

Another experiment concerns the target T7, ETV2 (Homo sapiens, UniProt O00321 1-342).
T7 sequence: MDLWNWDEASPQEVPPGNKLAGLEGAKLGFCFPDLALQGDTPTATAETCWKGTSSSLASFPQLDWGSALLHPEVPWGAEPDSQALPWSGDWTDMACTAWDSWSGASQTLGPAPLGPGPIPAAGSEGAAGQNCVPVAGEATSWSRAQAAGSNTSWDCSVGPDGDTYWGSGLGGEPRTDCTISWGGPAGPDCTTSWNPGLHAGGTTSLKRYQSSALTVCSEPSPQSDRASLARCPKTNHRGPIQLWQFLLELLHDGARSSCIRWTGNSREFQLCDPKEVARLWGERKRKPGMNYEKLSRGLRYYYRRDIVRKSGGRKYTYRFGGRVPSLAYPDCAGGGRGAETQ
In short, it runs like this: as §1

In the next experiment the target is T8, ERF (Homo sapiens, UniProt P50548 1-548).
T8 sequence: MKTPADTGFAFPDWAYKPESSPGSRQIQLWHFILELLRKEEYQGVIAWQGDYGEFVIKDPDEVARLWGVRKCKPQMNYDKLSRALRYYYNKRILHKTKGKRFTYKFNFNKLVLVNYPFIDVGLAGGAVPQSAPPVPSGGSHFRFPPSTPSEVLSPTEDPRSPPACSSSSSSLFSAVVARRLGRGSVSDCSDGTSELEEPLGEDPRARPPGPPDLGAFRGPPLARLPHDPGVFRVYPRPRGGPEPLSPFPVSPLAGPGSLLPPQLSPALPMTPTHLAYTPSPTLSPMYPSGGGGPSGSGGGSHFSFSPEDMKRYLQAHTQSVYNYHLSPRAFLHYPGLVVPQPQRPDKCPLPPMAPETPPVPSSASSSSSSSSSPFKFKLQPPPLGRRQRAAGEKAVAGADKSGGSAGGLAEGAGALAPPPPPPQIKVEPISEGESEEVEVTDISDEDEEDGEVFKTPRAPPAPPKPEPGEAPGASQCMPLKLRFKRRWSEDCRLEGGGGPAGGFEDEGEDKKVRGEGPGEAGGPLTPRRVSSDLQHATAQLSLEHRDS
In short, it runs like this: as §1

For a further experiment, the target named is T9, ETV3L (Homo sapiens, UniProt Q6ZN32 1-361).
T9 sequence: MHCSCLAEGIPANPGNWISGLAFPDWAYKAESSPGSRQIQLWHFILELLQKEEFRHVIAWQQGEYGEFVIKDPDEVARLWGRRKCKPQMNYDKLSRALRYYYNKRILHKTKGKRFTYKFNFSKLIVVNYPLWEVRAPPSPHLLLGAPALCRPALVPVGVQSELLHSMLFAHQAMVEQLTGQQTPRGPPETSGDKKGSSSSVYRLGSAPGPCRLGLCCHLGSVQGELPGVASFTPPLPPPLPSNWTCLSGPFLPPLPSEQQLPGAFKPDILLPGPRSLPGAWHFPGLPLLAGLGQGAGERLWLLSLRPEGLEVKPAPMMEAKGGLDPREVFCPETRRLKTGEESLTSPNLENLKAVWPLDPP
The gist of the method: as §1

The target of another experiment is T10, ETS2 (Homo sapiens, UniProt P15036 1-469).
T10 sequence: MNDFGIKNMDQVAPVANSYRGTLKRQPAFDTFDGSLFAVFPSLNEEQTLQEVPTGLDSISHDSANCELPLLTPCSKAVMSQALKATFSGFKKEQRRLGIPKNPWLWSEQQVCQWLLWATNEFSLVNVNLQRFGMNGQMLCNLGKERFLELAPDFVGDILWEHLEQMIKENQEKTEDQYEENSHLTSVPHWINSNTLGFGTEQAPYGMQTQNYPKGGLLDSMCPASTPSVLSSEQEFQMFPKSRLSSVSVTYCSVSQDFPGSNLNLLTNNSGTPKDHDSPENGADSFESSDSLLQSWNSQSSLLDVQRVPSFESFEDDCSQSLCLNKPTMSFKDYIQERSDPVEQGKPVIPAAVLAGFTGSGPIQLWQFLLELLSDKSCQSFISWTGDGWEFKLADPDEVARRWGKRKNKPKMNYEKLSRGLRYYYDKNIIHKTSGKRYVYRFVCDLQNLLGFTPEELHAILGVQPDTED
In short, it runs like this: as §1

The target of a further experiment is T11, ETV7 (Homo sapiens, UniProt Q9Y603 1-341).
T11 sequence: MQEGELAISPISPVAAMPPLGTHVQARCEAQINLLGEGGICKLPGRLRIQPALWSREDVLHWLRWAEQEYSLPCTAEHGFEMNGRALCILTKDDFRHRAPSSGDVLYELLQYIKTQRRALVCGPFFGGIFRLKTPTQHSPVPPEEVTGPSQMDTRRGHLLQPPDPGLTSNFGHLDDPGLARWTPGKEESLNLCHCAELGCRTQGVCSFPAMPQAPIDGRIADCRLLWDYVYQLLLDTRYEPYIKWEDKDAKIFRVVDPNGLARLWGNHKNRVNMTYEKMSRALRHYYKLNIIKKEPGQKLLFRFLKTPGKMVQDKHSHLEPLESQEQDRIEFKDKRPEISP
The gist of the method: as §1

A further experiment addresses ETV6 (Homo sapiens, UniProt P41212 1-452). The gist of the method:
as §1

Chain of SPIB (Q01892 whole entry): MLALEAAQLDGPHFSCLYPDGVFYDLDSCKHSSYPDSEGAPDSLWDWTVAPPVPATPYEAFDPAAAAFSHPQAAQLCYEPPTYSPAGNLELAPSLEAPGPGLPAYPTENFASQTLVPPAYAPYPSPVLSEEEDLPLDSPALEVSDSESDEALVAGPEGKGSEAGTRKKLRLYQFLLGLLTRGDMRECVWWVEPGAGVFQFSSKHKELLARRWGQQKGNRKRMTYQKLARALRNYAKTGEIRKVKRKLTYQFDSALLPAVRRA
Chain of ETV6 (P41212 whole entry): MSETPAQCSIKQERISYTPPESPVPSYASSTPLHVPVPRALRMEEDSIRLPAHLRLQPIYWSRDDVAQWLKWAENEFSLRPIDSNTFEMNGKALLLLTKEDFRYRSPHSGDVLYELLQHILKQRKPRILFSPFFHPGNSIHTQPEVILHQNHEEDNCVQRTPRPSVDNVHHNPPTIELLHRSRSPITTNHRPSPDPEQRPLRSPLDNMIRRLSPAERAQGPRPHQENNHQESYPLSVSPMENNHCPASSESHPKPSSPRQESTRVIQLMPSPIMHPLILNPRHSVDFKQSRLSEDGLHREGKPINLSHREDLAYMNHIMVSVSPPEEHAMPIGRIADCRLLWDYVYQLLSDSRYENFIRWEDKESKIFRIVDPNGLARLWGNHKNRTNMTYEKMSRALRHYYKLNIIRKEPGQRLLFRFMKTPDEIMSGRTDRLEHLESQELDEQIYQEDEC
Chain of ELF1 (P32519 whole entry): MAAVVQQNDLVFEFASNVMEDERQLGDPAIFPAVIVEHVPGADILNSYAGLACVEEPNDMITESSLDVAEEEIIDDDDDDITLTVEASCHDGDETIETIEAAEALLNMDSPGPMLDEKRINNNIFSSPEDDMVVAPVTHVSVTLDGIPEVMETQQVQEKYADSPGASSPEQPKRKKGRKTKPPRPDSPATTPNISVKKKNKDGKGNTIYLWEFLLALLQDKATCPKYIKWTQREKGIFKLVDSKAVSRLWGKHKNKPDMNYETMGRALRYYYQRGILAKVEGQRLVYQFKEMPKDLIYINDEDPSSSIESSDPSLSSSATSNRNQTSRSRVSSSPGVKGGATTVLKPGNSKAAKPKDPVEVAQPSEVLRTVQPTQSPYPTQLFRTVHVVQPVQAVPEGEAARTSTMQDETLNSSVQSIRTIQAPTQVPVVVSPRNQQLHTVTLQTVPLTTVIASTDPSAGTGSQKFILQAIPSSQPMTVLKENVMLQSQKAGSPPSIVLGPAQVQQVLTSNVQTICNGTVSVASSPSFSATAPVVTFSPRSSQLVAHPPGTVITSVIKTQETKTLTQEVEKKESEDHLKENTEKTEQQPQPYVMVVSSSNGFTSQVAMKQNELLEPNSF

For the sequence GATTAA, the binding signal was 1.01 fold enrichment (6-mer frequency, TF over GST control) with FLI1; 1.04 fold enrichment (6-mer frequency, TF over GST control) in the experiment with ELK1; 1.04 fold enrichment (6-mer frequency, TF over GST control) with GABPA; 1.02 fold enrichment (6-mer frequency, TF over GST control) with ELF1; 1.01 fold enrichment (6-mer frequency, TF over GST control) with EHF; 1.02 fold enrichment (6-mer frequency, TF over GST control) with SPIB. In addition, the binding signal is 1.13 fold enrichment (6-mer frequency, TF over GST control) in the experiment with ELK3; 1.06 fold enrichment (6-mer frequency, TF over GST control) in the experiment with ELK4; 1.11 fold enrichment (6-mer frequency, TF over GST control) with ETV2; 1.04 fold enrichment (6-mer frequency, TF over GST control) in the experiment with ERF; 1.1 fold enrichment (6-mer frequency, TF over GST control) with ETV3L; 1.01 fold enrichment (6-mer frequency, TF over GST control) in the experiment with ETS2. Besides, the binding signal in the experiment with ETV7 was 1.01 fold enrichment (6-mer frequency, TF over GST control); in the experiment with ETV6, 1.12 fold enrichment (6-mer frequency, TF over GST control).
